Data reported in PubChem BioAssay (NCI).
Compounds without any hit were thinned out: in the full panel of roughly 83,000, 20% have a hit.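 Growth was measured after 48 h exposure to one concentration of compound in 96-well plates. Values under 10 count as active.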 Active and inactive are the calls of the source.

What was measured:
Experiment in all cases: NCI-60 one-dose screen, 48 h (100 = growth as untreated, 0 = no growth, -100 = all killed)
Conditions in all cases: 10 µM
NCI-H23 lung = tested on: NCI-H23 lung
NCI-H226 lung = tested on: NCI-H226 lung
HOP-62 NSCLC = tested on: HOP-62 NSCLC
NCI-H460 lung = tested on: NCI-H460 lung
NCI-H522 lung = tested on: NCI-H522 lung
A549/ATCC NSCLC = tested on: A549/ATCC NSCLC
786-0 renal = tested on: 786-0 renal
COLO 205 colon = tested on: COLO 205 colon
DU-145 prostate = tested on: DU-145 prostate
K-562 leukemia = tested on: K-562 leukemia
MALME-3M melanoma = tested on: MALME-3M melanoma
MDA-MB-231 breast = tested on: MDA-MB-231 breast
RXF 393 renal = tested on: RXF 393 renal
SF-268 CNS = tested on: SF-268 CNS
SF-295 CNS = tested on: SF-295 CNS
SF-539 CNS = tested on: SF-539 CNS
UACC-257 melanoma = tested on: UACC-257 melanoma
M14 melanoma = tested on: M14 melanoma
HOP-92 NSCLC = tested on: HOP-92 NSCLC

Measured: growth

C1CN(CC2CCC(CN3CCOCC3)O2)CCO1 (configuration not stated)
inactive: NCI-H23 lung 98.6% | NCI-H226 lung 107% | HOP-62 NSCLC 95.1% | NCI-H460 lung 110% | NCI-H522 lung 66.2% | A549/ATCC NSCLC 96.9% | 786-0 renal 99.7% | COLO 205 colon 60.8% | DU-145 prostate 111% | K-562 leukemia 63.1% | MDA-MB-231 breast 118% | RXF 393 renal 112% | SF-268 CNS 104% | SF-295 CNS 99.7% | SF-539 CNS 98% | UACC-257 melanoma 103% | M14 melanoma 95.9%
active: MALME-3M melanoma -4.36%

O=C(O)c1cc([N+](=O)[O-])ccc1Oc1ccccc1
inactive: NCI-H23 lung 101% | NCI-H226 lung 98.6% | HOP-62 NSCLC 101% | NCI-H460 lung 105% | NCI-H522 lung 97.1% | A549/ATCC NSCLC 99.7% | 786-0 renal 104% | COLO 205 colon 104% | DU-145 prostate 104% | K-562 leukemia 116% | MALME-3M melanoma 81.3% | MDA-MB-231 breast 97.3% | RXF 393 renal 107% | SF-268 CNS 97.3% | SF-295 CNS 101% | SF-539 CNS 94.6% | UACC-257 melanoma 96.8% | M14 melanoma 106%

O=[N+]([O-])c1cc(Cl)cc(Cl)c1O
inactive: NCI-H23 lung 97.7% | NCI-H226 lung 101% | HOP-62 NSCLC 91.5% | NCI-H460 lung 105% | NCI-H522 lung 82.3% | A549/ATCC NSCLC 97.4% | 786-0 renal 99.9% | COLO 205 colon 108% | DU-145 prostate 105% | K-562 leukemia 109% | MALME-3M melanoma 97.1% | MDA-MB-231 breast 110% | RXF 393 renal 104% | SF-268 CNS 100% | SF-295 CNS 97.3% | SF-539 CNS 89.7% | UACC-257 melanoma 104% | M14 melanoma 96.9%

COc1cc2cc(Oc3ccc(NC(=O)c4ccc(Cl)c(C(F)(F)F)c4)cc3)c(C)nc2cc1OC
active: SF-295 CNS 7.81%
inactive: NCI-H23 lung 12.5% | NCI-H226 lung 25.5% | HOP-62 NSCLC 73.1% | NCI-H460 lung 19.7% | NCI-H522 lung 20.3% | A549/ATCC NSCLC 13.8% | 786-0 renal 32.2% | COLO 205 colon 33.1% | DU-145 prostate 43% | K-562 leukemia 14.8% | MALME-3M melanoma 37.2% | MDA-MB-231 breast 48.3% | RXF 393 renal 50.8% | SF-268 CNS 56.1% | SF-539 CNS 57.3% | UACC-257 melanoma 36.8% | M14 melanoma 18.4%

CN1CCN(CCC(=O)Nc2cccc(-n3cc(-c4ccncc4)c(-c4ccc(Cl)c(O)c4)n3)c2)CC1
active: MDA-MB-231 breast -72% | SF-539 CNS -4.71%
inactive: NCI-H23 lung 46.4% | NCI-H226 lung 66.6% | HOP-62 NSCLC 53.7% | NCI-H460 lung 13.4% | NCI-H522 lung 16.9% | A549/ATCC NSCLC 30.2% | 786-0 renal 32.2% | COLO 205 colon 12.8% | DU-145 prostate 25.8% | K-562 leukemia 12.8% | MALME-3M melanoma 47.6% | RXF 393 renal 30% | SF-268 CNS 50.8% | SF-295 CNS 19.3% | UACC-257 melanoma 46.3% | M14 melanoma 12.3%

COC1=CC(=O)OC(c2ccc(OC)cc2)C1 (configuration not stated)
inactive: NCI-H23 lung 89.2% | NCI-H226 lung 110% | HOP-62 NSCLC 105% | NCI-H460 lung 109% | HOP-92 NSCLC 98.1% | A549/ATCC NSCLC 108% | 786-0 renal 109% | COLO 205 colon 108% | DU-145 prostate 113% | K-562 leukemia 130% | MDA-MB-231 breast 100% | RXF 393 renal 113% | SF-268 CNS 96.5% | SF-295 CNS 91.7% | SF-539 CNS 104% | UACC-257 melanoma 104% | M14 melanoma 122%

OCC1OC2C(NC(=S)N2c2ccccc2)C(O)C1O (configuration not stated)
inactive: NCI-H23 lung 102% | NCI-H226 lung 95.5% | HOP-62 NSCLC 101% | NCI-H460 lung 105% | NCI-H522 lung 104% | A549/ATCC NSCLC 93.9% | 786-0 renal 110% | COLO 205 colon 105% | DU-145 prostate 107% | K-562 leukemia 108% | MALME-3M melanoma 131% | MDA-MB-231 breast 99.8% | RXF 393 renal 108% | SF-268 CNS 96.8% | SF-295 CNS 99.8% | SF-539 CNS 102% | UACC-257 melanoma 102% | M14 melanoma 120%

S=C(NCc1ccccc1)NCc1ccccc1
inactive: NCI-H23 lung 95% | NCI-H226 lung 97.8% | HOP-62 NSCLC 94.2% | NCI-H460 lung 103% | NCI-H522 lung 82.4% | A549/ATCC NSCLC 86.1% | 786-0 renal 96.6% | COLO 205 colon 107% | DU-145 prostate 107% | K-562 leukemia 98.7% | MALME-3M melanoma 95.3% | MDA-MB-231 breast 100% | RXF 393 renal 101% | SF-268 CNS 95.8% | SF-295 CNS 95.8% | SF-539 CNS 101% | UACC-257 melanoma 81.9% | M14 melanoma 101%

NC1=NC(c2ccccc2)C2=C(N1)/C(=C/c1ccccc1)CCC2 (configuration not stated)
inactive: NCI-H23 lung 78.1% | NCI-H226 lung 109% | HOP-62 NSCLC 114% | NCI-H460 lung 98.9% | NCI-H522 lung 48.4% | A549/ATCC NSCLC 87% | 786-0 renal 101% | COLO 205 colon 112% | DU-145 prostate 117% | K-562 leukemia 76.4% | MALME-3M melanoma 103% | MDA-MB-231 breast 101% | RXF 393 renal 101% | SF-268 CNS 91.7% | SF-295 CNS 95% | SF-539 CNS 92.8% | UACC-257 melanoma 83.8% | M14 melanoma 61.9%

COc1cc2cc(Oc3ccc(NC(=O)c4ccccc4)cc3)c(C)nc2cc1OC
active: NCI-H226 lung 9.16% | NCI-H522 lung 7.6%
inactive: NCI-H23 lung 83.5% | HOP-62 NSCLC 43.8% | NCI-H460 lung 94.8% | A549/ATCC NSCLC 89.6% | 786-0 renal 118% | COLO 205 colon 109% | DU-145 prostate 100% | K-562 leukemia 88.1% | MALME-3M melanoma 93.6% | MDA-MB-231 breast 66% | RXF 393 renal 53.3% | SF-268 CNS 65.5% | SF-295 CNS 72.2% | SF-539 CNS 97.6% | UACC-257 melanoma 95.2% | M14 melanoma 121%

COc1ccc2nc(-c3ccc(Cl)cc3)cc(-c3nnc(SC/C(=N\O)c4ccccc4)n3-c3ccccc3)c2c1
inactive: NCI-H23 lung 92.9% | NCI-H226 lung 82.5% | HOP-62 NSCLC 109% | NCI-H460 lung 86.9% | NCI-H522 lung 82.7% | A549/ATCC NSCLC 63.1% | 786-0 renal 88.1% | COLO 205 colon 98.7% | DU-145 prostate 84.3% | K-562 leukemia 59% | MALME-3M melanoma 118% | MDA-MB-231 breast 86.3% | RXF 393 renal 66.7% | SF-268 CNS 83.5% | SF-295 CNS 102% | SF-539 CNS 103% | UACC-257 melanoma 72.1% | M14 melanoma 78.6%

O=[N+]([O-])c1cccc(/C=N/NC(=S)NC23CC4CC(CC(C4)C2)C3)c1
inactive: NCI-H23 lung 86.6% | NCI-H226 lung 48.4% | HOP-62 NSCLC 24.3% | NCI-H460 lung 56.4% | NCI-H522 lung 88.8% | A549/ATCC NSCLC 56.5% | 786-0 renal 79.8% | COLO 205 colon 102% | DU-145 prostate 83.9% | K-562 leukemia 89.2% | MALME-3M melanoma 60.1% | MDA-MB-231 breast 70.2% | RXF 393 renal 75.9% | SF-268 CNS 77.8% | SF-295 CNS 73.3% | SF-539 CNS 92.3% | UACC-257 melanoma 76.4% | M14 melanoma 89%

COc1cc2c(Nc3ccc(-c4ccc(N)cc4)cc3)ncnc2c(OC)c1OC
active: SF-295 CNS -33.2%
inactive: NCI-H23 lung 70.6% | NCI-H226 lung 78.6% | HOP-62 NSCLC 85.9% | NCI-H460 lung 19.9% | NCI-H522 lung 48.6% | A549/ATCC NSCLC 29.2% | 786-0 renal 48% | COLO 205 colon 19.8% | DU-145 prostate 34.9% | K-562 leukemia 11% | MALME-3M melanoma 36.5% | MDA-MB-231 breast 56.9% | RXF 393 renal 103% | SF-268 CNS 52.6% | SF-539 CNS 17.5% | UACC-257 melanoma 43.8% | M14 melanoma 13.8%

COc1ccc2cc(-c3nc4ccccc4s3)c(Cl)nc2c1OC
inactive: NCI-H23 lung 84.4% | NCI-H226 lung 93.9% | HOP-62 NSCLC 90.7% | NCI-H460 lung 98.4% | NCI-H522 lung 101% | A549/ATCC NSCLC 110% | 786-0 renal 119% | COLO 205 colon 98% | DU-145 prostate 113% | K-562 leukemia 92.3% | MALME-3M melanoma 109% | MDA-MB-231 breast 87.3% | RXF 393 renal 104% | SF-268 CNS 93.3% | SF-295 CNS 108% | SF-539 CNS 99% | UACC-257 melanoma 109% | M14 melanoma 102%

COc1ccc2c(c1)C(=O)/C(=C/c1ccc([N+](=O)[O-])o1)O2
active: NCI-H23 lung -59% | NCI-H226 lung -13.7% | HOP-62 NSCLC -45.3% | NCI-H460 lung -46.8% | NCI-H522 lung -85% | A549/ATCC NSCLC -5.34% | 786-0 renal -71% | COLO 205 colon -81.6% | DU-145 prostate -85% | K-562 leukemia -34.8% | MALME-3M melanoma -77.8% | MDA-MB-231 breast -76.9% | RXF 393 renal -78.3% | SF-268 CNS -72.7% | SF-295 CNS 3.29% | SF-539 CNS -49.8% | UACC-257 melanoma -85.6% | M14 melanoma -64.2%

COc1cc(-c2nn(-c3cccc(NC(=O)NCCNC(=O)c4cccc(C(F)(F)F)c4)c3)cc2-c2ccncc2)ccc1Cl
active: K-562 leukemia 8.57% | SF-295 CNS 6.79%
inactive: NCI-H23 lung 57% | NCI-H226 lung 70.8% | HOP-62 NSCLC 59.6% | NCI-H460 lung 18.7% | NCI-H522 lung 24.4% | A549/ATCC NSCLC 31.3% | 786-0 renal 17.4% | COLO 205 colon 39.7% | DU-145 prostate 48.9% | MALME-3M melanoma 52.6% | MDA-MB-231 breast 41.4% | RXF 393 renal 15.3% | SF-268 CNS 41.8% | SF-539 CNS 22.2% | UACC-257 melanoma 51% | M14 melanoma 15.3%
